Screens (PubChem)
This is a sample that favours compounds with a hit; in the whole collection about 7.4% have one here.
PD-1 reverse act – activators reversing PD-1 mediated T-cell inhibition; 29,000 tested, under 10 active; activation, % (concentration not given with the values); AID 2316; primary human CD4 T cells, PD-L1 beads, CellTiter-Glo 96 h; call rule not given here;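 further: 0% = median vehicle wells and 100% = positive control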
MITF inhib – blocks MITF activity; TRPM1 promoter luciferase, luminescence, 24 h; inhibition, % (concentration not given with the values); 0.28% of 37,000 active; in the data active means inhibition above about 85%; inconclusive means no clear call, values can overlap the other calls; inactive means below about 68%;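 further: human melanocyte line stably carrying TRPM1 promoter luciferase reporter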
YB-1 expr inh – YB-1 expression inhibition; 0.37% of 30,000 active; delta delta Cp (YB-1 minus CDIP) (concentration not given with the values); U2OS, qRT-PCR YB-1 vs CDIP delta delta Cp, 16 h; stronger effect = higher value; zero = DMSO, each unit about twofold; AID 434959;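 active means delta delta Cp rounded down to an integer at or above 3, about 3 SD of DMSO wells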;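 further: higher means less YB-1 transcript or more CDIP transcript relative to DMSO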
Hedgehog inh – blocks Sonic Hedgehog signaling; Shh-LIGHT2 Gli-luciferase reporter, 30 h; inhibition, % (no concentration beside the values); 2.1% of 22,000 active; AID 2313;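 active means mean inhibition across valid replicates above about 65%, limit read from the data; inconclusive means mean under the limit, yet half or more replicates past it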;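 further: pathway switched on by Shh-conditioned medium diluted 1 in 25 in low serum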
NOMO-1 viab – STK33 inhibitor candidate reducing NOMO-1 cell viability | NOMO-1 AML viability, CellTiter-Glo luminescence, 72 h | inhibition, % (no concentration beside the values) | 7.5% of 37,000 active | AID 2330; in the data active means inhibition above about 80%; inconclusive means no clear call, values can overlap the other calls
* marks the source's active call; other numbers are inactive results; ? = inconclusive; . = no result given.

SMILES | PD-1 reverse act | MITF inhib | YB-1 expr inh | Hedgehog inh | NOMO-1 viab
CCc1cc(-c2n[nH]c(C)c2-c2nc(C)cs2)c(O)cc1OCc1ccc([N+](=O)[O-])cc1 | -3 | 58 | . | . | 109*
Cc1ccc(NC(=O)CN(C)S(=O)(=O)c2ccccc2)c(C)c1 | 2 | -46 | . | . | -22
Nc1nc(N2CCOCC2)ncc1S(=O)(=O)c1ccc(Cl)cc1 | 0 | 9 | -0.024 | -16 | 0
Cc1noc(C)c1S(=O)(=O)Nc1cccc2c1O[C@H](CN(C)Cc1ccc(C(=O)Nc3ccccc3N)cc1)[C@H](C)CN([C@@H](C)CO)C2=O | -2 | 9 | 0.31 | . | 137*
COC(=O)CCN(C(=O)c1ccc(OC(C)=O)cc1)c1ccccn1 | . | -12 | . | . | 104*
COc1ccc(S(=O)(=O)N(C)C[C@@H]2Oc3ccc(NC(=O)Nc4ccc(C(F)(F)F)cc4)cc3C(=O)N([C@H](C)CO)C[C@H]2C)cc1 | 2 | 24 | -0.25 | 11 | 113*
C[C@@H]1CN([C@H](C)CO)C(=O)Cc2cc(NC(=O)C3CCCCC3)ccc2O[C@@H]1CN(C)Cc1ccc(-c2ccccc2)cc1 | -4 | 16 | 0.069 | 43 | 113*
COC(=O)c1c(-c2c(Cl)cccc2Cl)noc1NC(=O)NCc1ccccc1 | -1 | 5 | -0.15 | 38 | 104*
C[C@H]1CN([C@@H](C)CO)C(=O)Cc2cc(NS(=O)(=O)c3ccc(Cl)cc3)ccc2O[C@@H]1CN(C)Cc1ccccc1 | -3 | 44 | 0.41 | -26 | 107*
O=C(CSc1nc(-c2ccccc2)cc(=O)[nH]1)Nc1ccc(Cl)cc1 | 0 | -5 | . | . | 5
O=C(c1ccccc1)c1ccc(OCC(O)Cn2cnc3ccccc32)cc1 (configuration not stated) | . | 50 | . | . | 73
Cc1n[nH]c(=S)n(/N=C/C=C/c2ccccc2)c1=O | -29 | -21 | 0.094 | 16 | 28
C[C@@H]1CN([C@@H](C)CO)C(=O)c2cc(NC(=O)Nc3ccc(C(F)(F)F)cc3)ccc2O[C@H]1CN(C)Cc1ccc(C(F)(F)F)cc1 | -12 | 10 | 0.45 | . | 117*
Cc1ccc(Nc2ccc3noc4c3c2C(=O)c2ccccc2-4)cc1 | -3 | -1 | 0.26 | . | 127*
C[C@H](CO)N1C[C@H](C)[C@H](CN(C)Cc2ccc(C(=O)Nc3ccccc3N)cc2)Oc2ccc(NC(=O)Nc3cccc4ccccc34)cc2CC1=O | -5 | 24 | -0.57 | . | 141*
O=C(CSc1nnc(-c2ccc(Br)cc2)o1)Nc1ccccc1Cl | 2 | -50 | . | . | 12
NC(=O)NCC#Cc1ccc2c(c1)[C@]1(C(=O)N2)[C@H](c2ccc(OCCO)cc2)N2[C@H](c3ccccc3)[C@H](c3ccccc3)OC(=O)[C@H]2[C@@H]1C(=O)N1CCCCCCC1 | . | . | -0.41 | . | .
N#C/C(=C\c1ccc(Cl)c(Cl)c1)c1ccc(NC(N)=O)cc1 | 0 | -28 | -0.093 | 15 | -7
CC(C)(C)c1ccc(C(=O)N2CCN(c3ccc([N+](=O)[O-])c(NCc4cccnc4)c3)CC2)cc1 | -4 | ? | . | . | 111*
COc1ccc(S(=O)(=O)N(C)C[C@@H]2Oc3ccc(NC(=O)Nc4ccc(C(F)(F)F)cc4)cc3C(=O)N([C@H](C)CO)C[C@@H]2C)cc1 | -1 | 39 | -0.51 | . | 105*
CC(=O)OCC(=O)[C@@]1(O)[C@H](C)C[C@H]2[C@@H]3CCC4=CC(=O)C=C[C@]4(C)[C@@]3(F)[C@@H](O)C[C@@]21C | -3 | -47 | 0.23 | 82* | 15
C[C@@H]1CN([C@@H](C)CO)C(=O)c2cccc(NC(=O)C3CCCCC3)c2O[C@H]1CN(C)Cc1ccccc1 | -4 | 29 | -0.33 | -6 | 96*
Cc1nnc(SCC(=O)Nc2ccc(I)cc2C)s1 | -1 | -22 | . | . | -13
CCOC(=O)CSc1ncc(-c2ccccc2)nn1 | 1 | -23 | . | . | -22
Cc1ccc(S(=O)(=O)Nc2ccc3c(c2)CC(=O)N([C@H](C)CO)C[C@@H](C)[C@@H](CN(C)Cc2ccccc2)O3)cc1 | 0 | -3 | 0.075 | -9 | 85*
